# Data: PubChem BioAssay (EPA / NIEHS)
# Where “and” joins values, the source holds several entries; their conditions need not be identical. Identical values can stand only once. Records with an inconclusive call do not appear. Some structures have more than one record in an assay (separate samples or runs), and their calls can disagree. Calls of active or inactive are those of the source. The calls were made as follows: active = hit-call score of the fitted dose curve at least 0.9, where 1 is the maximum; inconclusive = response in the unintended direction; inactive = score below 0.9.
# Assays:
# [1] = molecular target: rat Monoamine Oxidase, MAO-B, Peripheral (MAOBP), Maob (gene 25750) (UniProt P19643); assay: NVS_ENZ_rMAOBP: NovaScreen (NVS) Enzymatic Assay for rat Monoamine Oxidase, MAO-B, Peripheral (MAOBP) (AID 2283242)
# Sequence of rat Monoamine Oxidase, MAO-B, Peripheral (MAOBP), Maob (gene 25750) (P19643 whole entry, looked up): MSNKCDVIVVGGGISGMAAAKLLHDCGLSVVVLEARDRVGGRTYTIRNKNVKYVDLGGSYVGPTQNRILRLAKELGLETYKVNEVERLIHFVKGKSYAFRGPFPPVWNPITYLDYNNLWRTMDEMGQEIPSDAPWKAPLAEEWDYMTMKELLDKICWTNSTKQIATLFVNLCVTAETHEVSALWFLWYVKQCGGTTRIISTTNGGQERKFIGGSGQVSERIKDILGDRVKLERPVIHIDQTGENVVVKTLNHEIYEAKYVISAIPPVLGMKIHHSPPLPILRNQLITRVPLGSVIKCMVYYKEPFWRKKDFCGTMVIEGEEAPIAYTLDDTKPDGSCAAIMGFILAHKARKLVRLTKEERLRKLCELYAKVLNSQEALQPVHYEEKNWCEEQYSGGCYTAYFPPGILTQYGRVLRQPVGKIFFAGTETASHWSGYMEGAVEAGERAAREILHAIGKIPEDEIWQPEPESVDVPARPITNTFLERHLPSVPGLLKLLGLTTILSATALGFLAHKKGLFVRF
# [2] = system: rat Monoamine Oxidase, MAO-A, Central (MAOAC), gene 29253; assay: NVS_ENZ_rMAOAC: NovaScreen (NVS) Enzymatic Assay for rat Monoamine Oxidase, MAO-A, Central (MAOAC) (AID 2283243);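 also: potency refers to inhibition seen as signal drop below DMSO baseline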
# Method in brief: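 Rat brain tissue extract served as the cell-free enzyme source; activity was measured by radiometric scintillation counting 1.5 hours after compound addition. Loss of signal relative to DMSO baseline indicated inhibition; primary screen at 25 uM in duplicate.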
# [3] = molecular target: guinea pig Leukotriene D4 Receptor (LTD4), CYSLTR1 (gene 100135514) (UniProt Q2NNR5); assay: NVS_GPCR_gLTD4: NovaScreen (NVS) G Protein-Coupled Receptor Assay for guinea pig Leukotriene D4 Receptor (LTD4) (AID 2283248)
# Sequence of guinea pig Leukotriene D4 Receptor (LTD4), CYSLTR1 (gene 100135514) (Q2NNR5 whole entry, looked up): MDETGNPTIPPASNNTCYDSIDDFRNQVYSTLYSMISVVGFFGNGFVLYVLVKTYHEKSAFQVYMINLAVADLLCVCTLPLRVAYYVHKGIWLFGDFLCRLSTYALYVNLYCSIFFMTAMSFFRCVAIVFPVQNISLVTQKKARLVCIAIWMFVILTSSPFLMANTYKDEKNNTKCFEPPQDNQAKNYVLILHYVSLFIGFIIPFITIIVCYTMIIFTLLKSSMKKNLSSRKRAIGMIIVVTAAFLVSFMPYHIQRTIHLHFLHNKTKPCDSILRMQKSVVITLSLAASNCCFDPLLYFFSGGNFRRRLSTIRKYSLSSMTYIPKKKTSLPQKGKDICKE
# Method in brief: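 Radioligand displacement on guinea pig lung membranes, 1 h incubation, filtration and scintillation counting; DMSO as negative control. Duplicate 25 uM primary screen, then singleton concentration-response up to 50 uM.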
# [4] = molecular target: human Serotonin, 5-Hydroxytryptamine Receptor 5A (5HT5A), HTR5A (gene 3361) (UniProt P47898); assay: NVS_GPCR_h5HT5A: NovaScreen (NVS) G Protein-Coupled Receptor Assay for human Serotonin, 5-Hydroxytryptamine Receptor 5A (5HT5A) (AID 2283251)
# Sequence of human Serotonin, 5-Hydroxytryptamine Receptor 5A (5HT5A), HTR5A (gene 3361) (P47898 whole entry, looked up): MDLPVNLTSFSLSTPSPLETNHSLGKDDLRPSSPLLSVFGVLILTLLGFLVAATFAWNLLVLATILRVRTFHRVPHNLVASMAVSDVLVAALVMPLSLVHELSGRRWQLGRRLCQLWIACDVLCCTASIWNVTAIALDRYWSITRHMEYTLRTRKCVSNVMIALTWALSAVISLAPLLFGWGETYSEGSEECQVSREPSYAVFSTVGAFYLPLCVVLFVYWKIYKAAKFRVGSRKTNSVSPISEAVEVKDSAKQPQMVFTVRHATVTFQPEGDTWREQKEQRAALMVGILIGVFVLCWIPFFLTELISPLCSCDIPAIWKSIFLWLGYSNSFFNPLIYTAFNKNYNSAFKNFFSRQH
# Method in brief: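 Cell-free radioligand displacement binding on HEK293-derived membrane protein, 1 h incubation, filter-based scintillation counting. Primary screen in duplicate at 25 uM, actives followed in concentration series; loss of signal fitted versus DMSO.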
# [5] = molecular target: human Adenosine A1 Receptor (AdoRA1), ADORA1 (gene 134) (UniProt P30542); assay: NVS_GPCR_hAdoRA1: NovaScreen (NVS) G Protein-Coupled Receptor Assay for human Adenosine A1 Receptor (AdoRA1) (AID 2283254)
# Sequence of human Adenosine A1 Receptor (AdoRA1), ADORA1 (gene 134) (P30542 whole entry, looked up): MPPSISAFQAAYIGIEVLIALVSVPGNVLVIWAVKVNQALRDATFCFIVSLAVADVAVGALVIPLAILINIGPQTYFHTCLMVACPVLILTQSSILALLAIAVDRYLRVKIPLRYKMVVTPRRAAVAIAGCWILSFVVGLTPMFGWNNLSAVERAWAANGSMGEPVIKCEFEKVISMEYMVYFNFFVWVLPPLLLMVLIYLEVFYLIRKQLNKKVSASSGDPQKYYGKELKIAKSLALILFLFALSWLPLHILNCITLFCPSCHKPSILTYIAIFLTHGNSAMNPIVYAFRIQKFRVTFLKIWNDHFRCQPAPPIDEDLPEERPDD
# Method in brief: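 Radioligand binding was run on human cortical membranes, cell-free, with filter-based scintillation counting 1 h after dosing. The primary screen was duplicate at 25 uM, followed by concentration series. Signal loss versus DMSO was fitted positive-direction.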
# [6] = system: guinea pig Leukotriene B4 Receptor (LTB4), gene 100379538; assay: NVS_GPCR_gLTB4: NovaScreen (NVS) G Protein-Coupled Receptor Assay for guinea pig Leukotriene B4 Receptor (LTB4) (AID 2283247)
# Method in brief: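 Radioligand displacement on guinea pig spleen membranes, filter-based scintillation counting 2 h after dosing. Primary duplicate single point at 25 uM; hits over threshold (e.g. 30% inhibition) run in concentration-response up to 50 uM, DMSO baseline.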
# [7] = system: guinea pig Muscarinic, Peripheral (Mperiperal) Receptor, Non-selective Binding, gene 100379235; assay: NVS_GPCR_gMPeripheral_NonSelective: NovaScreen (NVS) G Protein-Coupled Receptor Assay for guinea pig Muscarinic, Peripheral (Mperiperal) Receptor, Non-selective Binding (AID 2283250)
# Method in brief: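 Guinea pig bladder membranes, radioligand binding read 1 h after dosing by filter scintillation counting; loss of signal vs DMSO. Primary duplicate screen at 25 uM, then concentration-response up to 50 uM.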
# [8] = molecular target: human Serotonin, 5-Hydroxytryptamine Receptor 6 (5HT6), HTR6 (gene 3362) (UniProt P50406); assay: NVS_GPCR_h5HT6: NovaScreen (NVS) G Protein-Coupled Receptor Assay for human Serotonin, 5-Hydroxytryptamine Receptor 6 (5HT6) (AID 2283253)
# Sequence of human Serotonin, 5-Hydroxytryptamine Receptor 6 (5HT6), HTR6 (gene 3362) (P50406 whole entry, looked up): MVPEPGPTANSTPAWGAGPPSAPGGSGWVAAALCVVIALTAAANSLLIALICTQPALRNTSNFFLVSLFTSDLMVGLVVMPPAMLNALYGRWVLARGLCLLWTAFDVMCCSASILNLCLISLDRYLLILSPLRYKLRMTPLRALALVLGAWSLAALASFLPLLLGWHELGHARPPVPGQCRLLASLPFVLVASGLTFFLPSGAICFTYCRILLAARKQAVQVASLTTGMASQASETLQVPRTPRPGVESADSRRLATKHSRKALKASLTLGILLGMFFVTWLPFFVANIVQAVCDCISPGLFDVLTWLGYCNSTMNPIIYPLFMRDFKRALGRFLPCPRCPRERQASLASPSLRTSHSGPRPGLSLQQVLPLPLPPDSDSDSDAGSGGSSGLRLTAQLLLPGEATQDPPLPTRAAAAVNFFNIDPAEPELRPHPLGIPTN
# Description: NVS_GPCR_h5HT6 is a biochemical, single-readout assay that uses extracted gene-proteins from HEK293 in a cell-free assay. Measurements were taken 1 hour after chemical dosing in a 96-well plate.NVS_GPCR_h5HT6 is one of one assay component(s) measured or calculated from the NVS_GPCR_h5HT6 assay. It is designed to make measurements of radioligand binding, a form of binding reporter, as detected with scintillation counting signals by Filter-based radiodetection technology.Data from the assay component NVS_GPCR_h5HT6 was analyzed into 1 assay endpoint. This assay endpoint, NVS_GPCR_h5HT6, was analyzed in the positive analysis fitting direction relative to DMSO as the negative control and baseline of activity. Using a type of binding reporter, loss-of-signal activity can be used to understand changes in the binding as they relate to the gene HTR6. Furthermore, this assay endpoint can be referred to as a primary readout, because the performed assay has only produced 1 assay endpoint. To generalize the intended target to other relatable targets, this assay endpoint is annotated to the gpcr intended target family, where the subfamily is rhodopsin-like receptor.
# Binding assays used specific radioligands (tritiated, iodinated) with non-radioactive competitive displacement ligands in agonist or antagonist protocols (as indicated) and various reference compounds and inhibitors to titrate specific binding to receptors and transporters. Most enzyme assays (CYPs, kinases, phosphatases, proteases, HDACs) used recombinant protein and specific substrates (fluorescence mostly, some colorimetric and radioactive) and inhibitors, followed by a biochemical separation of substrate and product. All assays for the biochemical HTS were initially run in duplicate at a single concentration (10 uM for CYP450 assays and 25 uM for all others). […] Each assay was run with positive and negative controls, and concurrent controls on every plate. The follow-up (secondary) screen tested active chemical-pairs in concentration series, as well as a few additional assays not tested in the primary screen, some selected negative inactives, and several cases re-run in the concentration series for confirmatory purposes.
# [9] = molecular target: guinea pig Opioid, Kappa 1 Receptor (OpiateK), OPRK1 (gene 100135587) (UniProt P41144); assay: NVS_GPCR_gOpiateK: NovaScreen (NVS) G Protein-Coupled Receptor Assay for guinea pig Opioid, Kappa 1 Receptor (OpiateK) (AID 2283252);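 also: radioligand displacement from kappa opioid receptor in guinea pig cerebellar membranes; active means reduced radioligand binding relative to DMSO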
# Sequence of guinea pig Opioid, Kappa 1 Receptor (OpiateK), OPRK1 (gene 100135587) (P41144 whole entry, looked up): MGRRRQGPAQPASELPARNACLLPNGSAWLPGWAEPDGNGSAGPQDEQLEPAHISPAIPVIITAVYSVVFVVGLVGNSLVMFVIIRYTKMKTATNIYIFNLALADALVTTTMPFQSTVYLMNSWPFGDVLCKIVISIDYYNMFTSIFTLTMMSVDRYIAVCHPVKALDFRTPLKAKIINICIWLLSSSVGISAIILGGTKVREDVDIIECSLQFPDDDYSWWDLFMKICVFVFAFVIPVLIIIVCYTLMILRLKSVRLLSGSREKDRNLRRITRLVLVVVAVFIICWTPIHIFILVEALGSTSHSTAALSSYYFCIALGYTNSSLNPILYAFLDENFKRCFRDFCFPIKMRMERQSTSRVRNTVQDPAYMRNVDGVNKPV
# Method in brief: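 Signal is scintillation counts of filter-trapped radioligand bound to guinea pig cerebellar membrane receptor, measured 2 hours post-dosing. Activity is loss of binding versus DMSO, first at 25 uM in duplicate, then as concentration series for actives.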
# [10] = NVS_GPCR_bNPY_NonSelective: NovaScreen (NVS) G Protein-Coupled Receptor Assay for bovine Neuropeptide Y (NPY) Receptor, Non-selective Binding (AID 2283245)
# Description: NVS_GPCR_bNPY_NonSelective is a biochemical, single-readout assay that uses extracted gene-proteins from Bovine hippocampal membranes in a tissue-based cell-free assay. Measurements were taken 1 hour after chemical dosing in a 96-well plate.NVS_GPCR_bNPY_NonSelective is one of one assay component(s) measured or calculated from the NVS_GPCR_bNPY_NonSelective assay. It is designed to make measurements of radioligand binding, a form of binding reporter, as detected with scintillation counting signals by Filter-based radiodetection technology.Data from the assay component NVS_GPCR_bNPY_NonSelective was analyzed into 1 assay endpoint. This assay endpoint, NVS_GPCR_bNPY_NonSelective, was analyzed in the positive analysis fitting direction relative to DMSO as the negative control and baseline of activity. Using a type of binding reporter, loss-of-signal activity can be used to understand changes in the binding as they relate to the gene NPY. Furthermore, this assay endpoint can be referred to as a primary readout, because the performed assay has only produced 1 assay endpoint. To generalize the intended target to other relatable targets, this assay endpoint is annotated to the gpcr intended target family, where the subfamily is rhodopsin-like receptor. […]
smiles,measurement,setting,value
Oc1cc(Cl)ccc1Oc1ccc(Cl)cc1Cl,outcome,[1],inactive
same,AC50,[2],38.9 µM (active)
Oc1ccc(Cl)cc1Cc1ccccc1,AC50,[1],13.6 µM (active)
same,AC50,[2],17.3 µM (active) and 25.2 µM (active)
same,outcome,[2],inactive
same,AC50,[3],6.93 µM (active)
same,outcome,[3],inactive
same,AC50,[4],25.2 µM (active) [middle of 6 runs]
same,AC50,[5],16.1 µM (active) [middle of 6 runs]
O=C(O)C(F)(F)C(F)(F)C(F)(F)C(F)(F)C(F)(F)C(F)(F)C(F)(F)F,AC50,[6],18.5 µM (active)
same,outcome,[3],inactive
same,outcome,[7],inactive
same,outcome,[4],inactive
O=S(=O)(O)C(F)(F)C(F)(F)C(F)(F)C(F)(F)C(F)(F)C(F)(F)C(F)(F)C(F)(F)F,AC50,[6],13.1 µM (active) [middle of 4 runs]
same,outcome,[6],inactive
same,AC50,[3],24 µM (active) [middle of 4 runs]
same,outcome,[3],inactive
same,AC50,[4],35.1 µM (active) and 11.6 µM (active) and 33.8 µM (active)
same,outcome,[4],inactive
same,AC50,[8],32.7 µM (active) and 42.8 µM (active)
O=C(Nc1ccccc1)Nc1cnns1,AC50,[2],5.16 µM (active)
same,AC50,[6],25 µM (active)
same,AC50,[4],3.88 µM (active)
O=S1OCC2C(CO1)C1(Cl)C(Cl)=C(Cl)C2(Cl)C1(Cl)Cl (centres undefined),outcome,[4],inactive
COP(=S)(OC)Oc1ccc([N+](=O)[O-])cc1,AC50,[6],10.5 µM (active)
CNC(=O)Oc1cccc(N=CN(C)C)c1,outcome,[2],inactive
CCOCN(C(=O)CCl)c1c(C)cccc1CC,outcome,[9],inactive
same,outcome,[8],inactive
N#Cc1c(Cl)c(Cl)c(Cl)c(C#N)c1Cl,outcome,[8],inactive
CC(C)(C)C(O)/C(=C\c1ccc(Cl)cc1Cl)n1cncn1 (centres undefined),outcome,[4],inactive
same,outcome,[8],inactive
CCN(CC)C(=O)SCc1ccc(Cl)cc1,outcome,[4],inactive
C#CCN1C(=O)COc2cc(F)c(N3C(=O)C4=C(CCCC4)C3=O)cc21,AC50,[2],6.93 µM (active)
CCc1ccc(C(=O)NN(C(=O)c2cc(C)cc(C)c2)C(C)(C)C)cc1,outcome,[7],inactive
CCCN(CCC)c1c([N+](=O)[O-])cc(C(F)(F)F)cc1[N+](=O)[O-],AC50,[4],6.21 µM (active)
[2H]C1([2H])[n+]2ccccc2-c2cccc[n+]2C1([2H])[2H],outcome,[7],inactive
CCC(C)(NC(=O)c1cc(Cl)c(C)c(Cl)c1)C(=O)CCl (centres undefined),outcome,[4],inactive
CCC(C)(C)C(=O)OC1=C(c2ccc(Cl)cc2Cl)C(=O)OC12CCCCC2,outcome,[4],inactive
COC(=O)c1ccccc1CS(=O)(=O)NC(=O)Nc1nc(OC)cc(OC)n1,AC50,[2],25 µM (active)
O=C1c2ccccc2C(=O)N1SC(Cl)(Cl)Cl,outcome,[1],inactive
same,outcome,[7],inactive
same,outcome,[4],inactive
same,AC50,[8],16.3 µM (active)
CCCN(CCOc1c(Cl)cc(Cl)cc1Cl)C(=O)n1ccnc1,AC50,[2],8.15 µM (active)
same,outcome,[4],inactive
same,outcome,[9],inactive
CC[C@H](C)[C@H]1O[C@]2(C=C[C@@H]1C)C[C@@H]1C[C@@H](C/C=C(\C)[C@@H](O[C@H]3C[C@H](OC)[C@@H](O[C@H]4C[C@H](OC)[C@@H](O)[C@H](C)O4)[C@H](C)O3)[C@@H](C)/C=C/C=C3\CO[C@@H]4[C@H](O)C(C)=C[C@@H](C(=O)O1)[C@]34O)O2 (tested in a mixture with another compound),outcome,[10],inactive
same,AC50,[3],25 µM (active)
same,AC50,[4],3.1 µM (active)
